PubChem BioAssay AID1159580 (chemical genetic matrix, 2015)
Several values for one entry are separate records, joined by “and”; a condition that tells them apart may be missing. Equal entries are not always repeated. The campaign covered roughly 5,500 compounds. About 2,000 (36%) were called active. Roughly 18% stayed inconclusive and do not appear here. Cut-off read from the data, not from the text of the source: active = normalized growth mostly below about 0.91 (no sharp cut-off); inconclusive = no clear call, values can overlap the other calls; inactive = mostly above about 0.92. Some of the results follow.

Assay: chemical genetic growth profiling, strain panel (AID 1159580);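 note: tested at 20 µM; growth read once vehicle control cultures reached saturation at 30 °C; 1 = growth at the plate median or of vehicle wells; lower values mean less growth of the strain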
Settings: S. cerevisiae deletion strains, growth OD

Measured: normalized growth

C=C1CCC2C(CC2(C)C)C(=O)CCC1O (stereo unspecified)
inactive: locus YAL013W, strain DEP1, stronger effect = lower value 0.984 | locus YAL021C, strain ccr4, stronger effect = lower value 0.94 | locus YAL026C, strain drs2, stronger effect = lower value 0.996 | locus YAL030W, strain snc1, stronger effect = lower value 1 | locus YBL061C, strain skt5, stronger effect = lower value 0.999 | locus YBR009C, strain hhf1, stronger effect = lower value 0.987 | locus YBR021W, strain FUR4, stronger effect = lower value 1.02 | locus YBR023C, strain chs3, stronger effect = lower value 0.986 | locus YBR171W, strain sec66, stronger effect = lower value 1 | locus YBR229C, strain ROT2, stronger effect = lower value 1.01 | locus YBR231C, strain swc5, stronger effect = lower value 1.01 | locus YBR279W, strain paf1, stronger effect = lower value 0.995 | locus YCL011C, strain gbp2, stronger effect = lower value 0.984 | locus YCL016C, strain dcc1, stronger effect = lower value 0.983 | locus YCL029C, strain bik1, stronger effect = lower value 1 | locus YCL061C, strain MRC1, stronger effect = lower value 0.993 | locus YCL069W, strain vba3, stronger effect = lower value 0.999 | locus YCR088W, strain abp1, stronger effect = lower value 0.993 | locus YDL005C, strain med2, stronger effect = lower value 0.991 | locus YDL035C, strain GPR1, stronger effect = lower value 1 | locus YDL040C, strain nat1, stronger effect = lower value 1 | locus YDL074C, strain BRE1, stronger effect = lower value 1 | locus YDL101C, strain DUN1, stronger effect = lower value 1.03 | locus YDL134C, strain PPH21, stronger effect = lower value 1.04 | locus YDL185W, strain tfp1, stronger effect = lower value 1.03 | locus YDL192W, strain arf1, stronger effect = lower value 0.992 | locus YDR001C, strain nth1, stronger effect = lower value 0.976 | locus YDR069C, strain doa4, stronger effect = lower value 0.981 | locus YDR101C, strain arx1, stronger effect = lower value 0.995 | locus YDR137W, strain rgp1, stronger effect = lower value 0.985 | locus YDR159W, strain sac3, stronger effect = lower value 1.06 | locus YDR162C, strain NBP2, stronger effect = lower value 1.01 | locus YDR195W, strain ref2 0.968 | locus YDR297W, strain sur2, stronger effect = lower value 1.01 | locus YDR318W, strain mcm21, stronger effect = lower value 1 | locus YDR334W, strain swr1, stronger effect = lower value 0.988 | locus YDR335W, strain msn5, stronger effect = lower value 0.985 | locus YDR388W, stronger effect = lower value 1.02 | locus YDR392W, strain spt3, stronger effect = lower value 0.911 | locus YDR502C, strain sam2, stronger effect = lower value 1.04 | locus YEL003W, strain gim4, stronger effect = lower value 1 | locus YEL037C, strain rad23, stronger effect = lower value 0.993 | locus YEL061C, strain CIN8 (second series), stronger effect = lower value 0.993 | locus YEL061C, strain CIN8, stronger effect = lower value 1.02 | locus YER015W, strain faa2, stronger effect = lower value 0.981 | locus YER016W, strain bim1, stronger effect = lower value 1 | locus YER110C, stronger effect = lower value 1.02 | locus YER111C, strain swi4, stronger effect = lower value 0.997 | locus YER155C, strain BEM2 (second series), stronger effect = lower value 1.03 | locus YER155C, strain BEM2, stronger effect = lower value 1 | locus YER167W, strain BCK2, stronger effect = lower value 1 | locus YFR010W, strain ubp6, stronger effect = lower value 0.996 | locus YGL078C, strain dbp3, stronger effect = lower value 1.04 | locus YGL086W, strain mad1, stronger effect = lower value 1.02 | locus YGL167C, strain pmr1, stronger effect = lower value 0.975 | locus YGL173C, strain kem1, stronger effect = lower value 1 | locus YGL227W, strain vid30, stronger effect = lower value 0.985 | locus YGL240W, strain doc1, stronger effect = lower value 1 | locus YGL248W, strain PDE1, stronger effect = lower value 1.05 | locus YGL253W, strain hxk2, stronger effect = lower value 1.02 | locus YGR078C, strain PAC10, stronger effect = lower value 1.02 | locus YGR135W, strain pre9, stronger effect = lower value 1.08 | locus YGR229C, strain SMI1, stronger effect = lower value 0.945 | locus YGR252W, strain gcn5, stronger effect = lower value 1.08 | locus YHR013C, strain ard1, stronger effect = lower value 0.978 | locus YHR027C, strain rpn1, stronger effect = lower value 1 | locus YHR030C, strain SLT2, stronger effect = lower value 1.02 | locus YHR079C, strain IRE1 (second series), stronger effect = lower value 1.01 | locus YHR079C, strain IRE1, stronger effect = lower value 1.03 | locus YHR094C, strain hxt1, stronger effect = lower value 1.01 | locus YHR129C, strain ARP1, stronger effect = lower value 1.01 | locus YHR142W, strain chs7, stronger effect = lower value 0.979 | locus YHR200W, strain rpn10, stronger effect = lower value 1.03 | locus YIL066C, strain RNR3, stronger effect = lower value 1.02 | locus YIL073C, strain SPO22, stronger effect = lower value 1.09 | locus YIL125W, strain kgd1, stronger effect = lower value 1.01 | locus YIR030C, strain dcg1, stronger effect = lower value 1.01 | locus YJL092W, strain hpr5, stronger effect = lower value 0.988 | locus YJL095W, strain BCK1 (second series), stronger effect = lower value 0.987 | locus YJL095W, strain BCK1, stronger effect = lower value 1.08 and 1.04 | locus YJL115W, strain asf1, stronger effect = lower value 0.961 | locus YJL129C, strain trk1, stronger effect = lower value 0.984 | locus YJL134W, strain LCB3, stronger effect = lower value 1.01 | locus YJL154C, strain vps35, stronger effect = lower value 0.99 | locus YJL164C, strain tpk1, stronger effect = lower value 0.963 | locus YJL166W, strain qcr8, stronger effect = lower value 0.993
